Experimental data: PubChem BioAssay
Where “and” joins values, the source holds several entries; their conditions need not be identical. Identical values can stand only once. Records with an inconclusive call do not appear. Calls of active or inactive are those of the source. Unless noted, how the calls were made is not given here.

Experiments:
[1] = Wnt pathway potentiators raising nuclear beta-catenin – imaging, WNT3A-conditioned medium, mouse C2C12, NPC library, primary screen (AID 1117326; in the data active means nuclear beta-catenin stimulation mostly above about 4.2%, no sharp cut-off; inactive means mostly below about 10%); settings: stronger effect = higher value
[2] = rescue of PC12 cells from polyQ htt toxicity – LDH release (AID 1610); settings: PC12 mutant huntingtin toxicity, final LDH at 4 uM, stronger effect = lower value
[3] = glutamate transport activators, MN-1 cells, MN-1 cell line (AID 1612); settings: MN-1 motor neuron cells, stronger effect = higher value;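 further: tested at 1 µM final; 0% = mean of DMSO vehicle wells on each plate; positive means more glutamate uptake than control and negative means less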
[4] = GFP-Q80 aggregate reduction, neuronal-like cells, cell-based, NGF-treated PC12, GFPQ80 (AID 1614); settings: PC12 NGF-treated GFP-polyQ80 inclusion reduction;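 further: lower means fewer inclusions and 0 means no inclusions at all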
[5] = 75Q-TubH aggregate inhibition, S. cerevisiae, yeast (AID 1616); settings: S. cerevisiae 75Q-TubH polyglutamine aggregation suppression; stronger effect = higher value
[6] = P. berghei load reduction in hepatocytes – cell-based, HepG2, luciferase luminescence, HepG2 viability, primary screen (AID 624349; in the data active means parasite load remaining mostly below about 12%, no sharp cut-off; inactive means mostly above about 10%;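 further: 100% = mean of DMSO negative control wells on the same plate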); settings: P. berghei liver stage in HepG2, luciferase luminescence, concentration not given here; parasite load remaining: stronger effect = lower value; viability: measured here: HepG2 viability without parasites
[7] = compounds altering circadian rhythm period length – cell-based, LOPAC library, luminescence reporter (AID 2774); settings: circadian reporter cells, at 7 µM, actives lie on both sides;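 further: values are relative to mean of DMSO wells on each plate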
[8] = test system: Hepatitis C virus NS3 helicase; assay: blockers of NS3h binding to ssDNA – biochemical, fluorescence polarization, LOPAC1280 library, primary screen (AID 687035; in the data active means inhibition above about 37%); settings: Purified HCV NS3 helicase, Cy5-dT15 ssDNA binding fluorescence polarization; stronger effect = higher value; concentration not given here
[9] = compounds altering Cy5-DNA-NS3h complex signal – biochemical, LOPAC1280, artefact control for HCV NS3 helicase inhibitor project (AID 687037); settings: Cy5-DNA-NS3h complex fluorescence interference counterscreen
[10] = compounds altering viability of human ES cells (AID 493140); settings: human embryonic stem cell survival screen; stronger effect = higher value;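 further: cells exposed to compounds for four days before counting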
[11] = signal quenchers or enhancers, Cy5 substrate/SSB – biochemical, NIH Clinical Collection, E. coli SSB, artefact control for HCV NS3 helicase inhibitor project (AID 743268); settings: Cy5-oligo bound E. coli SSB, fluorescence interference
[12] = test system: Hepatitis C virus NS3 helicase; assay: blockers of NS3h binding to DNA – biochemical, fluorescence polarization, NIH Clinical Collection, primary screen (AID 743270); settings: NS3 helicase binding to Cy5-dT15 DNA, stronger effect = higher value, concentration not given here
[13] = target: Single-stranded DNA-binding protein (Escherichia coli (strain K12)) (UniProt P0AGE0); assay: SSB-ssDNA binding inhibitors – biochemical, fluorescence polarization, NIH Clinical Collection, counter-screen for HCV NS3 helicase inhibitor project (AID 743271; in the data active means inhibition above about 28%); settings: E. coli SSB-DNA binding, stronger effect = higher value, concentration not given here
[14] = compounds distorting NS3 helicase fluorescence signal – biochemical, NIH Clinical Collection, artefact control for HCV NS3 helicase inhibitor project (AID 743272); settings: fluorescence interference counterscreen, HCV NS3 helicase assay; stronger effect = lower value;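 further: HCV NS3 helicase with a Cy5 labelled single stranded DNA probe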

Row | SMILES | nuclear beta-catenin stimulation ([1]; at 10 µM) | nuclear beta-catenin stimulation ([1]; stimulation, at 2 µM) [%] | normalised LDH release [2] | glutamate uptake change [3] | inclusion score [4] | aggregation suppression score [5] | parasite load remaining [6] | viability [6] | period change [7] | inhibition [8] | fluorescence ratio (interference) [9] | survival [10] | fluorescence ratio [11] | inhibition [12] | inhibition [13] | fluorescence ratio [14]
1 | O=c1[nH]cnc2c1ncn2[C@@H]1O[C@H](CO)[C@@H](O)[C@H]1O | -1% (inactive) | 3.1 | – | – | – | – | – | – | – | – | – | – | – | – | – | –
2 | Cc1ccc(C(=O)C(C)CN2CCCCC2)cc1 (configuration not stated) | 1.5% (inactive) | 4.3 | 0.861 | -0.03% | 1.5 | 0.367 | 97.6% (inactive) | 70.5% | – | – | – | – | – | – | – | –
3 | CC1=C(C(=O)O)N2C(=O)[C@@H](NC(=O)[C@H](N)C3=CCC=CC3)[C@H]2SC1 | -1.1% (inactive) | -2.4 | – | -0.28% | 2 | 1.56 | – | – | – | – | – | – | – | – | – | –
4 | CC(=O)Nc1ccc(S(=O)(=O)Nc2ccc([N+](=O)[O-])cc2)cc1 | 1.1% (inactive) | 1.4 | 0.673 | 20.4% | 2 | 1.23 | 152% (inactive) and 62.3% (inactive) | 92.2% and 117% | – | – | – | – | – | – | – | –
5 | O=NN(CCCl)C(=O)NCCCl | 4.9% (inactive) | 1.3 | 0.621 | 5.94% | – | 0.185 | 30.7% (inactive) | 104% | 0.115 h (inactive) | -4% (inactive) | 1 (inactive) | – | – | – | – | –
6 | N=C(N)N | -1.9% (inactive) | 0.6 | – | 5.8% | 2 | 0.901 | – | – | – | – | – | – | – | – | – | –
7 | CCOC(=O)[C@H](CCc1ccccc1)N[C@@H](C)C(=O)N1CCC[C@H]1C(=O)O | 4.4% (inactive) | 1.5 | – | -6.34% | 2 | 1.1 | – | – | – | – | – | – | – | – | – | –
8 | C[C@]12CCC(=O)C=C1CC[C@@H]1[C@@H]2[C@@H](O)C[C@@]2(C)[C@H]1CC[C@]2(O)C(=O)COP(=O)(O)O | -0.6% (inactive) | -0.1 | – | – | – | – | – | – | – | – | – | – | – | – | – | –
9 | NCCCCCC(=O)O | 2.8% (inactive) | -1 | – | -5.97% | 2 | 1.27 | 112% (inactive) and 74.1% (inactive) and 56.9% (inactive) | 104% and 74.3% and 90.5% | 0.065 h (inactive) | 1% (inactive) | 0.9 (inactive) | 2 (inactive) | – | – | – | –
10 | NNc1nncc2ccccc12 | -0.9% (inactive) | -1.5 | – | 4.84% | 2 | 1.4 | 83.7% (inactive) and 102% (inactive) and 72.4% (inactive) | 72.8% and 96.1% and 95% | 0.12 h (inactive) | -3% (inactive) | 1 (inactive) | 18.2 (inactive) | – | – | – | –
11 | O=C1c2ccccc2C(=O)c2c1ccc(O)c2O | 1.2% (inactive) | 0.3 | – | – | – | – | – | – | – | – | – | – | – | – | – | –
12 | CC1=C(C)C(=O)C(C(CCCCCC(=O)O)c2ccccc2)=C(C)C1=O (configuration not stated) | 0% (inactive) | -1 | – | – | – | – | – | – | – | – | – | – | – | – | – | –
13 | Cc1cc(C(C)(C)C)cc(C)c1CC1=NCCN1 | 0.1% (inactive) | 1 | – | 16.9% | 2 | 1.86 | – | – | 0.03 h (inactive) | 1% (inactive) | 1 (inactive) | 6.75 (inactive) | – | – | – | –
14 | CCCCNc1ccc(C(=O)OCCN(C)C)cc1 | 9.2% (inactive) | 3.3 | – | 5.32% | 2 | 1.05 | – | – | 0.035 h (inactive) | -2% (inactive) | 0.9 (inactive) | 12.4 (inactive) | – | – | – | –
15 | O=C(O)c1cccnc1Nc1cccc(C(F)(F)F)c1 | 1.4% (inactive) | 0.9 | – | 6.09% | 1 | 0.0604 | – | – | 0.085 h (inactive) | -1% (inactive) | 0.9 (inactive) | 22.6 (inactive) | – | – | – | –
16 | CCn1cc(C(=O)O)c(=O)c2cc(F)c(N3CCNC(C)C3)c(F)c21 (configuration not stated) | 1.8% (inactive) | 1.2 | – | -4.22% | 2 | 1.06 | – | – | -0.015 h (inactive) | -1% (inactive) | 1 (inactive) | 17.1 (inactive) | – | – | – | –

Row | SMILES | nuclear beta-catenin stimulation ([1]; at 10 µM) | nuclear beta-catenin stimulation ([1]; stimulation, at 2 µM) [%] | normalised LDH release [2] | glutamate uptake change [3] | inclusion score [4] | aggregation suppression score [5] | parasite load remaining [6] | viability [6] | period change [7] | inhibition [8] | fluorescence ratio (interference) [9] | survival [10] | fluorescence ratio [11] | inhibition [12] | inhibition [13] | fluorescence ratio [14]
17 | Cc1nnc(SCC2=C(C(=O)O)N3C(=O)[C@@H](NC(=O)Cn4cnnn4)[C@H]3SC2)s1 | 0.1% (inactive) | 0.2 | – | 0.76% | 2 | 1.05 | 82.1% (inactive) and 85.3% (inactive) and 68.8% (inactive) | 98.8% and 78.7% and 99.1% | -0.065 h (inactive) | -3% (inactive) | 0.9 (inactive) | 2.58 (inactive) | – | – | – | –
18 | CCCOc1ccccc1-c1nc2n[nH]nc2c(=O)[nH]1 | -0.2% (inactive) | 0.5 | – | -4.8% | 2 | 1.1 | – | – | -0.2 h (inactive) | -1% (inactive) | 1 (inactive) | 9.92 (inactive) | – | – | – | –
19 | COc1ccc(CN(CCN(C)C)c2ccccn2)cc1 | 0.1% (inactive) | 7.7 | – | 0.17% | 2 | 1.48 | – | – | 0.06 h (inactive) | 3% (inactive) | 1 (inactive) | 21.9 (inactive) | – | – | – | –
20 | Cc1cccc(C)c1OCC(C)N (configuration not stated) | 1.9% (inactive) | 2.4 | – | 6.77% | 2 | 1.44 | – | – | 0.025 h (inactive) | -2% (inactive) | 1 (inactive) | 21.7 (inactive) | 1.06 (inactive) | -4.09% (inactive) | -4.29% (inactive) | 1.04 (inactive)
21 | CC[N+](CC)(CC)CCOc1cccc(OCC[N+](CC)(CC)CC)c1OCC[N+](CC)(CC)CC | -0.5% (inactive) | -1.4 | – | 40.5% | 2 | 1.15 | – | – | 0 h (inactive) | -2% (inactive) | 1 (inactive) | 28.5 (inactive) | – | – | – | –
22 | C[C@](N)(Cc1ccc(O)c(O)c1)C(=O)O | 2.9% (inactive) | 1.2 | – | 33% | 2 | 1.39 | – | – | -0.07 h (inactive) | -3% (inactive) | 1 (inactive) | 3.58 (inactive) | – | – | – | –
23 | CCN(CC)CCNC(=O)c1cc(Cl)c(N)cc1OC | 0.2% (inactive) | -1.4 | – | -0.01% | 2 | 1.2 | – | – | -0.015 h (inactive) | -4% (inactive) | 1 (inactive) | 14.7 (inactive) | 1.01 (inactive) | -3.18% (inactive) | -0.48% (inactive) | 0.98 (inactive)
24 | CN(C)C(=O)Oc1cccc([N+](C)(C)C)c1 | 1% (inactive) | 5.2 | – | -18.8% and 13.6% | 2 | 0.695 and 1.29 | – | – | 0.06 h (inactive) | -5% (inactive) | 1 (inactive) | 12.1 (inactive) | – | – | – | –
25 | CC(=O)OCC1=C(C(=O)O)N2C(=O)[C@@H](NC(=O)Cc3cccs3)[C@H]2SC1 | 2.4% (inactive) | 4.2 | – | 0.12% | 2 | 1.47 | 98.3% (inactive) and 75.9% (inactive) and 62% (inactive) | 104% and 75.3% and 99.8% | 0.04 h (inactive) | 0% (inactive) | 1 (inactive) | 7.08 (inactive) | – | – | – | –
26 | CCN(CC)CCNC(=O)c1cc(S(C)(=O)=O)ccc1OC | 1.9% (inactive) | 0.2 | – | -0.98% | 2 | 1.49 | – | – | 0.15 h (inactive) | -3% (inactive) | 0.9 (inactive) | 16.2 (inactive) | – | – | – | –
27 | CC(C)NNC(=O)c1ccncc1 | 2.3% (inactive) | -0.3 | – | -13.1% | 2 | 1.22 | – | – | 0.33 h (inactive) | -3% (inactive) | 0.9 (inactive) | 24.2 (inactive) | – | – | – | –
28 | NS(=O)(=O)c1cc2c(cc1Cl)NC(C1CC3C=CC1C3)NS2(=O)=O (configuration not stated) | 0.8% (inactive) | 0 | – | 1.35% | 2 | 0.424 | 56.1% (inactive) | 133% | 0.225 h (inactive) | -1% (inactive) | 1 (inactive) | – | – | – | – | –
29 | CCCN(CCC)C(=O)C(CCC(=O)O)NC(=O)c1ccccc1 (configuration not stated) | -0.6% (inactive) | 0.3 | – | 11.9% | 1 | 1.2 | – | – | 0.02 h (inactive) | -4% (inactive) | 0.9 (inactive) | 19.6 (inactive) | – | – | – | –
30 | C[N+](C)(C)CCCCCC[N+](C)(C)C | -0.3% (inactive) | -1.6 | – | 11.7% | 2 | 1.28 | 28% (inactive) and 143% (inactive) and 127% (inactive) | 48% and 87.6% and 90.7% | -0.005 hour (inactive) and -0.2 hour (inactive) | 0% (inactive) and -2% (inactive) | 1 (inactive) | 12.8 (inactive) | – | – | – | –
31 | CC(=O)N[C@@H](CS)C(=O)O | 2.6% (inactive) | -1.4 | – | -3.8% | 2 | 1.2 | 106% (inactive) and 79.1% (inactive) | 72.7% and 91.5% | 0.1 h (inactive) | 0% (inactive) | 0.9 (inactive) | – | – | – | – | –
32 | O=C1NCC2(CCN(CCc3ccccc3)CC2)O1 | 0.4% (inactive) | 1.5 | – | -8.17% | 2 | 1.64 | – | – | 0 h (inactive) | -3% (inactive) | 1 (inactive) | 18.8 (inactive) | – | – | – | –
